# Bioassay records: PubChem BioAssay, several laboratories
# The list is not random: actives were taken first. Their share in the collection is about 1.3%.
# CCHFV vOTU inh: blocks the CCHF virus ovarian tumor domain protease. CCHFV vOTU protease, Pep-AMC fluorescence. inhibition, % at 11.5 µM. 370,000 tested, 0.55% active. AID 651958; in the data active = inhibition above about 30%
# SARS 3CLpro inh: SARS-CoV 3CLpro protease inhibition; 290,000 tested, 0.14% active; inhibition, % at 6 µM; P0C6X7; recombinant SARS-CoV 3CLpro, quenched FRET peptide cleavage; in the data active = inhibition above about 12%
# BH1578 lux ind: induces V. cholerae light production without autoinducers | V. cholerae BH1578 lux reporter, luminescence, 6 h | activation, % at 18.7 µM | 350,000 tested, 0.16% active | AID 588436; in the data active = activation mostly above about 9.7%, no sharp cut-off
# SSB-PriA inh: K. pneumoniae PriA-SSBct interaction inhibition; AlphaScreen SSBct-PriA binding, biotinylated peptide; inhibition, % at 33 µM; 430,000 tested, 0.6% active; in the data active = inhibition mostly above about 37%, no sharp cut-off; inactive = mostly below about 20%
# DUSP3 inh: inhibitors of human VHR1 phosphatase (DUSP3); P51452; recombinant VHR phosphatase, pNPP absorbance; inhibition, % at 13.3 µM; 290,000 tested, 0.52% active; AID 1654; in the data active = inhibition above about 50%
# Target sequence (P51452 whole entry, looked up): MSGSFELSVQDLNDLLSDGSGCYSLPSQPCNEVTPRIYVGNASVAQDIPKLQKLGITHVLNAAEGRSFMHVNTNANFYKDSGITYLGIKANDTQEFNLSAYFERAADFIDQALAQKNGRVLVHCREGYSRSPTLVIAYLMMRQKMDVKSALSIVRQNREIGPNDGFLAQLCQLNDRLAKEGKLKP
# TcdB GH inh: inhibitors of Clostridioides difficile toxin B glycohydrolase; P18177; TcdB glycohydrolase enzymatic assay, plate reader; inhibition, % at 9.99 µM; 350,000 tested, 0.24% active; AID 652162; in the data active = inhibition above about 10%
# Hits are given with their value; . = inactive; / = no result given; ! = not active in a repeat.
SMILES,CCHFV vOTU inh,SARS 3CLpro inh,BH1578 lux ind,SSB-PriA inh,DUSP3 inh,TcdB GH inh
Cn1ccnc1N1CCN(C(=O)c2cc(=O)c3ccccc3o2)CC1,/,/,/,.,/,/
O=S(=O)(c1ccccc1)N1CCN=C1SCc1ccccc1,.,.,.,.,.,10
COc1cc2ccccc2nn1,.,.,.,.,.,.
COc1ccccc1C=NNC(=O)NN=Cc1ccccc1OC,.,/,.,.,/,.
Cc1cc(=O)[nH]c(NN=Cc2c(C)nn(-c3ccccc3)c2C)n1,/,/,/,.,/,/
Cc1cc(C)c2c(c1)cc(C)c1nnc(SCC(=O)N3CCCc4ccccc43)n12,.,.,.,.,.,/
COc1ccc(CCNc2oc(COc3ccc(Br)cc3)nc2C#N)cc1OC,.,.,.,.,.,.
O=C(Cc1cc(=O)[nH]c(SCc2cccc(Cl)c2)n1)NCCC1=CCCCC1,/,/,/,40,/,/
O=C(CN1CC(=O)Oc2ccccc21)Nc1nc(-c2ccccn2)cs1,/,/,/,100,/,/
Cc1nn(-c2cccc(Cl)c2)c(Cl)c1/C=N/NC(=O)c1cccs1,.,.,.,/,53.8,.
O=[N+]([O-])c1cccc(OCc2cn3cccnc3n2)c1,.,.,.,.,53,.
O=S(=O)(NCC(O)c1ccc2c(c1)CCO2)c1ccc(Cl)s1 (stereo not drawn),/,/,/,.,/,/
COc1ccc(OC)c2c(C)cc(N3CCCN(C)CC3)nc12,.,.,.,44,.,/
Cc1ccc(S(=O)(=O)Nc2nc(CC(=O)N3CCN(c4ccccc4F)CC3)cs2)cc1,/,/,/,.,/,/
CC(C)(C)c1ccc(OCC(=O)NCC[C@H](O)c2ccccc2)cc1,/,/,/,.,/,/
CCCN1CCCc2cc(CCNC(=O)Cc3cccc(C)c3)ccc21,/,/,/,.,/,/
COc1ccc(CCNc2oc(Cc3cccc4ccccc34)nc2C#N)cc1OC,.,.,.,43,.,/
Cc1cccc(OCCn2cnc(Cl)c2Cl)c1,.,.,.,39.9,.,.
Cc1cc(=O)[nH]c(NN=Cc2c(O)n(-c3ccccc3)c(=O)c3ccccc23)n1,/,/,/,85,/,/
CCCCNc1c(-c2cccc(-c3ccc(OC)cc3)c2)nc2ccc(C)cn12,.,/,.,.,/,.
CCC(C)NCCOc1ccccc1C (stereo not drawn),.,.,24.3,.,.,.
Cn1c(=O)c2c(-c3ccccc3)n(-c3cccc(O)c3)cc2n(C)c1=O,.,/,/,/,/,.
COc1cccc(NCc2cc(=O)oc3cc(C)c(O)cc23)c1,.,.,.,.,52.0,.
COCCn1c(C)cc(C(=O)COc2ccc(C)nc2[N+](=O)[O-])c1C,.,.,.,47.3,.,.
O=C(NCC1CCCN1c1ccccc1)C1CC=CCC1 (stereo not drawn),/,/,/,.,/,/
SMILES,CCHFV vOTU inh,SARS 3CLpro inh,BH1578 lux ind,SSB-PriA inh,DUSP3 inh,TcdB GH inh
CCOc1ccccc1NCc1cc(=O)oc2cc(C)c(O)cc12,.,.,.,.,55.4,.
COc1ccc(CNC(=O)NCCn2cncc(C)c2=O)cc1OC,/,/,/,.,/,/
COc1cccc(CSc2nc(CC(=O)NCCC3=CCCCC3)cc(=O)[nH]2)c1,/,/,/,.,/,/
O=c1[nH]c(=O)n(-c2ccc(F)cc2)c(O)c1/C=C1\C=Nc2ccccc21,.,.,.,/,.,.
CN(C)CCN(C(=O)c1ccc(C#N)cc1)c1nc2ccc(Cl)cc2s1,/,/,/,.,/,/
Cc1csc(=O)n1CC(=O)Nc1nc(-c2ccccn2)cs1,/,/,/,107,/,/
CCc1nccn1CCC(=O)N1CCCC(Nc2ccc(C(C)C)cc2)C1 (stereo not drawn),.,.,.,.,.,.
Cc1nn(-c2ccccc2)c2sc(C(=O)OCc3nnc(-c4ccccc4)o3)cc12,.,.,22.2,.,.,/
O=C(C1=C[C@H](c2ccc(Br)cc2)C[C@H](OCCCCO)O1)N1CCN(Cc2ccccc2)CC1,.,.,.,41.8,.,.
Cc1ccc2cc(C3C(C#N)=C(N)Oc4c3ccc3cccnc43)c(=O)[nH]c2c1 (stereo not drawn),/,.,.,78.6,.,.
N#CC(=C(O)c1cc(Cl)ccc1Cl)c1nc2ccccc2s1,/,/,/,.,/,/
CN1C(=O)Cc2cc(S(=O)(=O)N3CCN(c4cccc(C(F)(F)F)c4)CC3)ccc21,.,.,.,.,52,.
NCCn1ncc2c(N3CCCC3)ncnc21,/,/,/,.,/,/
COc1ccccc1-c1nnn(CC#N)n1,.,.,20,.,.,/
CCCC(=O)Nc1ccc2c(c1)N(C(=O)CC)CCC2,/,/,/,.,/,/
CCOc1cc(C2C(C#N)=C(N)OC(C)=C2C(C)=O)cc(Br)c1O (stereo not drawn),.,.,.,.,50,/
Cn1cccc(C(=O)NCC2CCN(C(=O)c3ccoc3)CC2)c1=O,/,/,/,.,/,/
CCC(=O)Nc1ccc2c(c1)OC[C@@H](C)N(C(=O)NC(C)C)C[C@@H](C)[C@@H](OC)CN(C)C2=O,/,/,/,/,/,18
CCCc1cc(=O)oc2c(C)c(OCC(=O)c3ccc(N4CCCC4)cc3)ccc12,.,.,.,.,58,/
CCCCCOc1cccc(C(=O)N=c2sc3cc(F)ccc3n2CCOCC)c1,/,/,/,.,/,/
O=C1NC2(CCCCC2)Cc2ccccc21,.,.,.,.,.,/
CCOC(=O)N1CCN(c2c(-c3ccc(C)cc3)c(=O)c2=O)CC1,.,.,.,.,54,/
O=C(NCCN1CCC(O)CC1)C(=O)Nc1ccc2c(c1)OCO2,/,/,/,.,/,/
COc1ccc(C(CC(=O)Nc2ncccc2C)N2Cc3ccccc3C2=O)cc1OC (stereo not drawn),.,.,.,.,.,.
COc1ccc(CNC(=O)Cn2nc(C(F)(F)F)c3c2CCC3)cc1,.,.,/,.,.,/
SMILES,CCHFV vOTU inh,SARS 3CLpro inh,BH1578 lux ind,SSB-PriA inh,DUSP3 inh,TcdB GH inh
Cc1cc(NC(=O)c2c(F)cccc2F)n(-c2nc3c(cnn3-c3cccc(C)c3C)c(=O)[nH]2)n1,/,/,/,52.0,/,/
Nc1ccc(S(=O)(=O)c2cc(O)c3ccccc3c2O)cc1,71,/,.,.,/,.
O=S(=O)(NCC[C@H](O)c1ccsc1)c1ccc(Cl)s1,/,/,/,.,/,/
CCc1cccc(C)c1NC(=S)NCCc1c(C)[nH]c2ccc(C)cc12,.,.,.,40,.,.
CC(C)CCOc1ccc(/C=C2\CCn3c2nc2cc(C(=O)O)ccc2c3=O)cc1,.,.,.,.,56,.
Nc1ccc2c(c1)Nc1ccccc1CC2,.,.,.,58,.,15
O=[N+]([O-])c1cc(Cl)ccc1Nc1ccccc1,/,.,.,89.2,.,/
CC1CCCCC12NC(=O)N(CC(=O)Nc1ccc(Cl)c(Cl)c1)C2=O (stereo not drawn),/,/,/,.,/,/
Brc1ccc2c(c1)OCCSCCOCCSCCO2,/,/,/,43.0,/,/
COc1ccccc1OCC(=O)Nc1cc(C)nn1-c1nc2c(cnn2-c2cccc(C)c2C)c(=O)[nH]1,/,/,/,42.0,/,/
CC(C)N(Cc1nc(-c2ccc(Cl)cc2)no1)C(=O)C12CC3CC(CC(C3)C1)C2,.,.,.,.,.,/
CC1(C(=O)Nc2nnc(C(C)(C)C)s2)Cc2ccccc2C(=O)O1 (stereo not drawn),.,.,.,.,53,/
